Most compounds without a hit are left out; they make up all but 3.2% or so of the library.
GDH-TPI inh: inhibits GDH-TPI coupling enzymes, artifact for Mtb FBA screen | GDH-TPI coupled enzyme counterscreen, NADH absorbance | inhibition, % at 4.8 µM | hit rate 1.2% among 360,000; in the data active = inhibition above about 30%;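 note: 0% = DMSO wells and 100% = wells lacking the enzyme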
TcdB inh: inhibitors of Clostridioides difficile toxin B glycohydrolase; inhibition, % at 9.99 µM; P18177; AID 652162; TcdB glycohydrolase enzymatic assay, plate reader; hit rate 0.24% among 350,000; in the data active = inhibition above about 10%
Yp Topo-I inh: blocks Yersinia pestis topoisomerase I activity; activity, % at 10 µM; hit rate 0.064% among 360,000; AID 504884; Y. pestis Topo-I cleavage product accumulation, plate reader; in the data active = activity above about 50%, passing the limit was not always enough
PrPC TRFRET: inhibitors of human cell surface prion protein PrPC; P04156; TR-FRET read-out; inhibition, % at 13.8 µM; hit rate 0.43% among 370,000; AID 720596; in the data active = inhibition above about 24%; note: 0% = median of the test wells and 100% = reference compound wells
FBA Mtb inh: inhibits M. tuberculosis FBA enzyme. P9WQA3. purified M. tuberculosis FBA, fluorescence read-out. inhibition, % at 1 µM. hit rate 2.3% among 360,000; in the data active = inhibition above about 27%;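 note: 0% = vehicle and 100% = reference inhibitor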
Starred values were filed as active, the others as inactive; ? = inconclusive; / = no result shown; + = active, no number.

SMILES	GDH-TPI inh	TcdB inh	Yp Topo-I inh	PrPC TRFRET	FBA Mtb inh
Cc1ccsc1C1Nc2ccccc2C(=O)N1O (stereo unspecified)	0.0	0.7	-4.2	7.5	0.3
Cc1ccc(NC(=O)C(C)SCc2nc3sc4c(c3c(=O)[nH]2)CCCC4)nc1 (stereo unspecified)	6.0	3.1	6.0	5.8	9.8
COc1ccc(/C=C(\C#N)C(=O)NCC(c2ccc(F)cc2)N2CCOCC2)cc1 (stereo unspecified)	43.0*	2.4	16.5	-0.1	-1.2
O=[N+]([O-])c1cc(-c2ccc(/C=N/c3nc4ccccn4c3-c3ccco3)o2)ccc1Cl	37.2*	/	-12.9	-20.8	-0.8
N#C/C(=C(/O)COC(=O)CSc1ccc2ccccc2c1)c1nc2ccccc2[nH]1	37.8*	/	-2.9	14.2	2.4
Cn1c(=O)c(=O)n(C)c2cc(S(=O)(=O)CCC(=O)Nc3cccc(C(F)(F)F)c3)ccc21	6.5	1.4	15.9	-1.5	-0.7
Cc1ccc(-c2cc(C(=O)OC3CCOC3=O)c3ccccc3n2)c(C)c1 (stereo unspecified)	-0.6	18.0*	24.6	6.4	-4.5
C[C@@H]1CN([C@H](C)CO)C(=O)c2cc(NC(=O)C3CC3)ccc2O[C@H]1CN(C)C(=O)Nc1ccc2c(c1)OCO2	/	0.5	/	/	/
C[C@H](CO)N1C[C@H](C)[C@H](CN(C)C(=O)Nc2ccc3c(c2)OCO3)Oc2ccc(NS(=O)(=O)c3cn(C)cn3)cc2C1=O	/	0.3	/	/	/
O=c1[nH]c(/C=C/c2ccc([N+](=O)[O-])cc2)c([N+](=O)[O-])c(=O)[nH]1	31.2*	0.4	1.5	-22.9	-0.4
COc1cc(-c2cc(C(=O)Nc3ccc(N4CCOCC4)cc3)c3ccccc3n2)cc(OC)c1OC	42.5*	-1.4	7.9	-4.6	-1.6
Cc1ccccc1Cn1cc(NC(=O)c2cc(-c3cccs3)on2)cn1	7.9	/	-4.2	13.7	11.8
COc1ccc(C(NC(C)=O)c2cc(Cl)c3cccnc3c2O)cc1 (stereo unspecified)	4.6	10.9*	-8.3	28.4*	3.2
CC(C)OC(=O)N(C)C[C@@H]1OCc2cn(nn2)CCCC(=O)N([C@H](C)CO)C[C@@H]1C	/	-0.2	/	/	/
CCOC(=O)C(=CNc1ccc2c(c1)CCN2C(C)=O)C(=O)OCC	34.6*	1.9	-5.6	6.3	-3.0
COc1cc(C(=O)NCCN2C(=O)S/C(=C\c3cccs3)C2=O)cc(OC)c1OC	17.4	1.8	-5.6	-11.1	-2.8
C[C@@H]1CN([C@H](C)CO)C(=O)c2cccc(NS(=O)(=O)c3cn(C)cn3)c2O[C@@H]1CN(C)S(=O)(=O)c1ccc(Cl)cc1	/	-0.2	/	/	/
CC(/C=N/NC(=O)Cn1cnc2c1c(=O)n(C)c(=O)n2C)=C\c1ccco1	41.4*	-0.6	6.5	2.0	1.1
CCN(CC)c1ccc(/C=N/N(c2ccccc2)c2ccccc2)c(O)c1	14.1	/	-16.2	-1.5	-2.8
CC=Cc1ccc2n(c1=O)C[C@@H]1[C@@H](CO)[C@H](C(=O)N3CCOCC3)[C@H]2N1CC1CC1 (mixture of isomers)	/	0.8	/	/	/
CN(Cc1ccon1)C(=O)CC1C(=O)NCCN1Cc1cccc(Oc2ccccc2)c1 (stereo unspecified)	11.7	0.0	?	6.4	-0.8
COc1ccc(C(=O)NC2CCc3ccccc32)cc1OC1CCN(C(C)=O)CC1 (stereo unspecified)	2.0	0.8	9.0	1.7	-0.8
N#Cc1cc2cc3c(cc2nc1N1CCOCC1)OCO3	0.6	/	3.3	3.5	111.9*
COc1cc(/C=C2/S/C(=N/S(=O)(=O)c3ccccc3)NC2=O)c([N+](=O)[O-])cc1OC	26.5	/	-1.3	-19.3	-4.8
C[C@H](CO)N1C[C@H](C)[C@H](CN(C)C(=O)CN(C)C)Oc2ncc(-c3ccc(F)cc3)cc2C1=O	/	0.7	/	/	/
SMILES	GDH-TPI inh	TcdB inh	Yp Topo-I inh	PrPC TRFRET	FBA Mtb inh
O=C(C[C@H]1CC[C@H](NC(=O)Nc2cc(F)ccc2F)[C@H](CO)O1)NCc1ccccn1	/	2.0	/	/	/
COc1ccc(/C=C(\NC(=O)c2ccccc2)C(=O)N/N=C/c2cccnc2)cc1	39.0*	1.0	0.0	-5.8	-2.5
Cc1ccc(C)n1-c1nccc(-c2cccs2)n1	-5.3	/	1.0	-1.1	161.1*
C[C@H]1CN([C@@H](C)CO)C(=O)c2cc(-c3cccnc3)cnc2O[C@H]1CN(C)C(=O)C1CCC1	/	0.0	/	/	/
C[C@@H]1CN([C@@H](C)CO)C(=O)Cc2cc(NC(=O)Nc3ccc4c(c3)OCO4)ccc2O[C@@H]1CN(C)Cc1ccc(C(=O)O)cc1	/	0.0	/	/	/
Nc1nc(SCC(=O)N2N=C3/C(=C\c4ccco4)CCCC3C2c2ccco2)n[nH]1 (stereo unspecified)	32.6*	-0.1	15.6	-2.2	-1.2
CC1CCN(Cc2cc(=O)oc3cc(O)c(Cl)cc23)CC1	12.1	1.0	-2.4	-4.3	+
C[C@H]1CN([C@@H](C)CO)C(=O)c2cccc(NC(=O)c3nc4ccccc4s3)c2O[C@@H]1CN(C)S(=O)(=O)c1ccc(F)cc1	/	-2.3	/	/	/
CC1C2(C)OC(=N)C(C#N)(C(C)O2)C1(C#N)C#N (stereo unspecified)	13.1	/	-3.0	/	127.7*
O=C1CC(O)C(Cc2ccccc2)N1 (stereo unspecified)	/	0.5	/	-6.7	/

Compound activity from PubChem BioAssay.
